From PubChem BioAssay
RORgamma inh = ROR gamma (mouse) transcription inhibition; Potency, µM (titrated, usually from 53.6 µM), for inactives: top-dose activity change, negative = inhibition, most hits filed as inhibitors; AID 2551; 310,000 compounds, 5.4% hits; Drosophila S2 Gal4-RORgamma UAS-luciferase reporter, 20 h; P51450; further: nearly all actives have a fitted effect of over 60% in size
Target sequence (P51450 whole entry, looked up, the tested form may be a part): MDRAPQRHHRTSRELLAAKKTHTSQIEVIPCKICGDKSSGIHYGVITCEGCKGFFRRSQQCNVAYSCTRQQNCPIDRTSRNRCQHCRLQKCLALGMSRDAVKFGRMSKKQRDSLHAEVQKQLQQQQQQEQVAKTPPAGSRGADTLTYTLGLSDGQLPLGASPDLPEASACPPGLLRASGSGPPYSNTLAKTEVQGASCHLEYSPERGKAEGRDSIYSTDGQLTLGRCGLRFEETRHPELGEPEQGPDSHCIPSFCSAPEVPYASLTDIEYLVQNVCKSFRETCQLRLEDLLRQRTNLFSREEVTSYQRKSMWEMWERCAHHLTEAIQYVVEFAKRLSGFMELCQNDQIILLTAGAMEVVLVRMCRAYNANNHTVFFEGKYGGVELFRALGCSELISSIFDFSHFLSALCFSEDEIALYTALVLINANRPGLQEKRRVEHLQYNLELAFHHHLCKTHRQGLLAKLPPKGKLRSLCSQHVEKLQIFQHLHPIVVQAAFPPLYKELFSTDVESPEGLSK
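Drosophila Schneider cells stably carrying a metallothionein-driven Gal4 DBD–ROR gamma fusion and a UAS-Photinus luciferase reporter were exposed to compound for 1 hr, then induced with copper sulfate (700 uM final) for 20 hr at ambient temperature before luminescence reading.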
PLK1 PBD inh = blocks phosphopeptide binding to human PLK1 polo-box domain; P53350; Plk1 PBD binding of FITC phosphopeptide, fluorescence polarization; Potency, µM, for inactives: max response, negative = inhibition, most hits filed as inhibitors; 360,000 compounds, 2.8% hits; further: series mostly up to about 57 µM; nearly all actives have a fitted effect of over 65% in size
Gal4-VP16 FLuc = Gal4-VP16 reporter inhibition counter-screen; Drosophila S2 Gal4-VP16 UAS-luciferase, luminescence, 20 h; AID 2546; Potency, µM (series often up to 53.6 µM), inactives show at the highest dose activity, negative = inhibition, most hits filed as inhibitors; 310,000 compounds, 3.5% hits;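 further: Gal4-VP16 expression switched on by copper sulfate through the metallothionein promoter; nearly all actives have a fitted effect of over 50% in size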
Sfp inh = inhibitors of Bacillus subtilis Sfp phosphopantetheinyl transferase. 310,000 compounds, 3.5% hits. Potency, µM, for inactives: largest response in the series, negative = inhibition, most hits filed as inhibitors. AID 1490. Biochemical Sfp PPTase activity, qHTS. Q9F4F7;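 further: the enzyme is Sfp with the accession as filed and its product quenches rhodamine fluorescence; 0% = enzyme reaction without inhibitor and -100% = no enzyme wells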
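Sfp 15 nM + cpd, 15 min RT; start w/ rhodamine-CoA 5 uM, BHQ-2-YbbR 12.5 uM (final); 50 mM Hepes pH 7.6, 10 mM MgCl2, 0.01% NP-40, 0.01% BSA; read 525/598 nm at 0 and 30 min.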
ALDH1A1 inh = blocks purified human ALDH1A1 activity; P00352; Purified ALDH1A1, NADH fluorescence, propionaldehyde substrate; Potency, µM (titrated, usually from 75.3 µM), without a hit: top-dose activity, negative = inhibition, actives largely listed as inhibitors; 220,000 compounds, 7.3% hits; AID 1030; active means well fitted inhibition curve with a large enough effect, not every such curve was filed as active; inconclusive means small, poorly fitted or top-dose-only effect, or another doubt; inactive means no such curve, though single readings can be large or run the other way;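 further: plate controls were no enzyme wells and a reference inhibitor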
* marks the source's active call; other numbers are inactive results; ? = inconclusive; . = no result given; ! = a repeat was not active; [ ] = remark or other dose. Sampled rows, rich in hits. Any-hit rate of the full collection: about 12%. Unless noted, the call rests on the fitted dose curve; in most records, active means well fitted curve in the direction sought with a large enough effect; inconclusive means small, poorly fitted or top-dose-only effect, or another doubt; inactive means no such curve, though single readings can be large; an effect the other way counts as inactive or inconclusive. Unless noted, on the % scale 0 is the no-effect control and ±100 the full control effect; potency means the concentration at half of the fitted maximal effect.

SMILES	RORgamma inh	PLK1 PBD inh	Gal4-VP16 FLuc	Sfp inh	ALDH1A1 inh
O=C(CCN1C(=O)/C(=C/c2ccccc2Cl)SC1=S)Nc1ccccn1	-32.5%	-4.7%	-5.6%	15.3%	.
CC(/C=C/c1ccccc1)=N\Nc1nc(C)cc(C)n1	0.447µM*	3.8%	5.01µM*	3.6%	0.0%
Cc1ccccc1CSc1nnc(-c2ccncc2)n1C	25.8%	-4.0%	9.0%	11.6%	.
COC(=O)[C@H](CC(C)C)N1Cc2cc(OC)cc(OC)c2-c2ccccc2S1(=O)=O	.	-19.0%	.	.	.
N#Cc1cc2c(nc1SCc1cccc(Cl)c1)CCCCC2	-1.3%	-0.2%	-1.1%	2.7%	0.0%
COc1ccc([C@@H]2CNC(=O)C2)cc1OC1CCCC1	12.1%	.	2.1%	-29.8%	?
CCN(CC)CCN(C)Cc1nc(C(c2ccccc2)c2ccccc2)no1	-18.4%	3.8%	1.0%	9.0%	.
COc1ccc(CN(Cc2nc3ccccc3c(=O)[nH]2)C(=O)NC2CCCCC2)cc1	12.6µM*	-3.3%	?	6.2%	?
C=C1CCC[C@]2(C)C[C@H]3OC(=O)C(CNCCN(C)C)[C@H]3CC12 (stereo partly drawn)	0.2%	-5.4%	-0.7%	-5.2%	.
CCN(CC(=O)NCc1ccccn1)S(=O)(=O)c1ccc(Cl)cc1	-0.4%	26.7µM*	-4.2%	?	?
COc1ccc(O)c(C(=O)c2cnn(C(=O)c3ccc(C)cc3)c2)c1	.	-8.3%	.	.	.
CCOC(=O)Cn1nc2oc(=O)c(CCN3CCN(c4ccccc4OC)CC3)c(C)c2c1C	.	-0.8%	.	.	.
CC1=C(C(=O)OC(C)C)C(c2cccs2)NC(=S)N1 (stereo not drawn)	12.6µM*	-9.6%	?	10.2%	3.16µM*
CCOC(=O)C1(C)CCCN(C(=O)c2c(F)cccc2F)C1 (stereo not drawn)	.	3.4%	.	.	.
COc1ccc(Oc2ncc3nc(-c4ccc(F)cc4)c(=O)n(C[C@H]4CCCO4)c3n2)cc1	54.3%	.	?	0.5%	-7.9%
O=c1oc2ccccc2c(O)c1/C=N/c1nc(-c2ccc(O)c(O)c2)cs1	.	.	.	.	3.55µM*
O=C1OC(c2ccccc2)c2ccccc21 (stereo not drawn)	16.6%	-6.7%	-1.4%	-12.3%	14.1µM*
CCOC(=O)C1CCCN(C(=O)c2cc(F)ccc2C)CC1 (stereo not drawn)	.	-7.5%	.	.	.
COCCNC(=S)N(CCc1c(C)[nH]c2ccc(F)cc12)Cc1cccs1	7.94µM*	-0.4%	?	17.3%	?
Cc1ccc(Cl)cc1NC(=S)N(CCN(C)C)C(C)c1ccccn1 (stereo not drawn)	10µM*	4.6%	-0.3%	-10.1%	2.3%
CCCCC1=CC2=C(c3ccco3)C(=O)C(C)(OC(=O)c3ccc(OC)cc3)C(=O)C2=CO1 (stereo not drawn)	15.7%	.	-0.3%	16.0%	1.3%
CCCC(C)(C)C(=O)N1CCC1(C)C(=O)Nc1cccc2ccccc12 (stereo not drawn)	.	4.0%	.	.	.
COc1ccccc1NC(=O)c1ccccc1S(=O)(=O)c1ccccc1[N+](=O)[O-]	-2.4%	5.97µM*	-5.2%	-0.1%	6.5%
CC(C)(CO[C@H]1C[C@H]2CC[C@@]1(C)C2(C)C)[N+](=O)[O-]	.	.	.	.	17.1%[13.5 µM]
CCOC(=O)N1CCC(N2C(=O)c3ccccc3C2Nc2ccc(C)cc2)CC1 (stereo not drawn)	6.5%	-4.1%	7.6%	11.5%	31.6µM*
SMILES	RORgamma inh	PLK1 PBD inh	Gal4-VP16 FLuc	Sfp inh	ALDH1A1 inh
O=C(O)CCc1ccc(-c2ccccc2)[nH]1	.	.	.	.	-9.1%[13.5 µM]
Cc1ccc2oc(-c3ccccc3)nc2c1	?	-2.0%	?	9.3%	5.3%
FC(F)(F)c1ccccc1-c1nccc(N2CCNCC2)n1	-26.0%	.	-3.0%	3.3%	15.4%
COc1ccc(NC(=O)c2cc(C3CCCCN3C(=O)c3cccs3)on2)c(C)c1 (stereo not drawn)	.	-0.6%	.	.	.
CN(C)c1ccc(-c2nc3cc(N)ccc3o2)cc1	7.94µM*	2.5%	7.08µM*	6.5%	.
Cn1cc(S(=O)(=O)c2ccccc2)c(=O)c2cc(Cl)ccc21	4.3%	26.7µM*	-1.6%	19.6%	.
CCc1cc(C(=O)O)c(NC(=O)C(c2ccccc2)c2ccccc2)s1	?	-17.8%	2.0%	16.2%	12.6µM*
Cc1cccc(-c2nnc(SCC(=O)C(C)(C)C)n2C)c1	-5.4%	-3.6%	-15.8%	13.6%	11.2µM*
O=C1NC[C@H](Cc2ccccc2)N(C[C@@H]2CCCN2C[C@H](Cc2ccccc2)N2C[C@H](Cc3ccc(O)cc3)N(CCc3ccccc3)C(=O)C2=O)C1=O	.	-2.8%	.	.	.
C/C(N[C@@H]1CSCC1O)=C1/C(=O)CC2[C@@H]1C2(C)C (stereo partly drawn)	?	.	4.4%	-0.1%	8.91µM*
CC(=O)O[C@@H]1CC(C)=C2[C@H]1[C@H](C)CC[C@H]2/C=C(\C)C(=O)O	-10.3%	.	9.3%	.	-4.8%
COC(=O)c1ccc(NC(=O)CCS(=O)(=O)c2ccc3c(c2)NC(=O)C(C)S3)cc1 (stereo not drawn)	-38.8%	5.97µM*	7.08µM*	14.8%	.
O=C(O)COc1ccccc1C(Nc1ccccn1)c1cc(Cl)c2cccnc2c1O (stereo not drawn)	?	2.67µM*	-1.8%	-93.9%	2.4%
COc1ccc(NC(=O)COC(=O)CNS(=O)(=O)/C=C/c2ccccc2)cc1OC	.	-6.9%	.	.	.
O=C(COc1ccc(Br)cc1Cl)NC(=S)Nc1ccccn1	?	-13.1%	?	56.2µM*	.
COC(=O)C1CCN(C2CN(Cc3ccccc3)S(=O)(=O)C2)CC1 (stereo not drawn)	.	-13.8%	.	.	.
COc1ccc(C=NCCCN2CCOCC2)cc1	-11.2%	-19.2%	18.5%	-2.1%	20µM*
O=C(CCCN1C(=O)CCC1=O)Nc1ccccc1F	10.0%	?	4.1%	79.4µM*	0.2%
CC(C)C[C@H](NC(=O)c1nc[nH]c1C(=O)N[C@@H](CC(C)C)C(=O)OC(C)(C)C)C(=O)OC(C)(C)C	?	-13.5%	11.2µM*	26.3%	.
Cc1ccc(NC(=S)NNC(=O)c2ccccc2OC(F)F)cc1	?	-24.4%	-14.0%	12.5%	?
Cc1ccc(NC(=O)COC(=O)C2CC2(Cl)Cl)cc1C (stereo not drawn)	-4.0%	26.7µM*	-28.5%	0.4%	20µM*
Cc1ccc(C(=O)C2=C(O)C(=O)N(c3ncccn3)C2c2cccc(Cl)c2)o1 (stereo not drawn)	17.0%	.	-2.7%	?	12.6µM*
CC1CCCCN1Cc1c(O)ccc2c(=O)c(-c3nc4ccccc4s3)coc12 (stereo not drawn)	22.5%	21.2µM*	-2.8%	12.2%	?
CNC(=S)Nc1ccc([N+](=O)[O-])cc1C	-4.7%	-17.6%	2.3%	-18.6%	?
Cc1cc(C)n2c(=S)[nH]nc2n1	-108.1%	3.36µM*	?	2.82µM*	1.41µM*
CCCCOc1ccc(/C=C/C(=O)OCC(=O)NC2CCS(=O)(=O)C2)cc1OCC (stereo not drawn)	.	-5.2%	.	.	.
COc1cc(C#N)c(NC(=S)N2CCN(C(=O)c3ccco3)CC2)cc1OC	.	-2.6%	.	.	.
N=C1N(/N=C/c2ccccc2)C(=Nc2ccccc2)C(=S)N1c1ccccc1	4.47µM*	1.7%	5.01µM*	31.6µM*	?
